# Data reported in PubChem BioAssay (NCATS).
# Results filed as inconclusive are left out. Entries that show only a call come without a potency. Active and inactive are the calls of the source. Calls come from the whole dose curve; as a rule, active = well fitted curve in the direction sought with a large enough effect; inconclusive = small, poorly fitted or top-dose-only effect, or another doubt; inactive = no such curve, though single readings can be large; an effect the other way counts as inactive or inconclusive.
# Key:
# [1] = qHTS of pediatric cancer cell lines to identify multiple opportunities for drug repurposing: Confirmatory screen for BT-12 cells (AID 1347112); note: nearly all actives have a fitted effect of over 55% in size; note: potency is the fitted concentration of half-maximal effect
# Summary of the method: (§1)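 Cells (500-1,000/well) in growth media were settled 5 h at 37 degrees C, then given compounds for 48 h. Viability was read as CellTiter-Glo luminescence. Primary runs used MIPE at 11 points (0.78 nM-46 µM) and NPC at 8 points (0.59 nM-46 µM); follow-ups used 11 points.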
# [2] = qHTS of pediatric cancer cell lines to identify multiple opportunities for drug repurposing: Confirmatory screen for LAN-5 cells (AID 1347113); note: nearly all actives have a fitted effect of over 65% in size; note: potency is the fitted concentration of half-maximal effect
# Summary of the method: as §1
# [3] = qHTS of pediatric cancer cell lines to identify multiple opportunities for drug repurposing: Confirmatory screen for DAOY cells (AID 1347114); note: nearly all actives have a fitted effect of over 65% in size; note: potency is the fitted concentration of half-maximal effect
# Summary of the method: (§2)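 Viability measured as metabolically active cells via CellTiter-Glo luminescence following 48 hours of compound exposure, 11-point dilutions in confirmatory testing. 500-1,000 cells/well plated 5 hours before dosing; controls were DMSO and 2.3 µM bortezomib.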
# [4] = qHTS of pediatric cancer cell lines to identify multiple opportunities for drug repurposing: Confirmatory screen for NB-EBc1 cells (AID 1347115);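 note: cells exposed to compound for 48 h before the viability read; nearly all actives have a fitted effect of over 45% in size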; note: potency is the fitted concentration of half-maximal effect
# Summary of the method: as §1
# [5] = qHTS of pediatric cancer cell lines to identify multiple opportunities for drug repurposing: Confirmatory screen for SJ-GBM2 cells (AID 1347116); note: nearly all actives have a fitted effect of over 60% in size; note: potency is the fitted concentration of half-maximal effect
# Summary of the method: as §2
# [6] = qHTS of pediatric cancer cell lines to identify multiple opportunities for drug repurposing: Confirmatory screen for BT-37 cells (AID 1347117); note: nearly all actives have a fitted effect of over 55% in size; note: potency is the fitted concentration of half-maximal effect
# Summary of the method: as §1
# [7] = qHTS of pediatric cancer cell lines to identify multiple opportunities for drug repurposing: Confirmatory screen for MG 63 (6-TG R) cells (AID 1347119); note: nearly all actives have a fitted effect of over 55% in size; note: potency is the fitted concentration of half-maximal effect
# Summary of the method: as §1
# [8] = qHTS of pediatric cancer cell lines to identify multiple opportunities for drug repurposing: Confirmatory screen for control Hh wild type fibroblast cells (AID 1347121); note: nearly all actives have a fitted effect of over 70% in size; note: potency is the fitted concentration of half-maximal effect
# Summary of the method: as §1
# [9] = qHTS of pediatric cancer cell lines to identify multiple opportunities for drug repurposing: Confirmatory screen for Rh41 cells (AID 1347123);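 note: 48 h compound exposure; nearly all actives have a fitted effect of over 60% in size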; note: potency is the fitted concentration of half-maximal effect
# Summary of the method: as §1
# [10] = qHTS of pediatric cancer cell lines to identify multiple opportunities for drug repurposing: Confirmatory screen for Rh18 cells (AID 1347125); note: nearly all actives have a fitted effect of over 55% in size; note: potency is the fitted concentration of half-maximal effect
# Summary of the method: as §1
# [11] = qHTS of pediatric cancer cell lines to identify multiple opportunities for drug repurposing: Confirmatory screen for Rh30 cells (AID 1347126); note: nearly all actives have a fitted effect of over 55% in size; note: potency is the fitted concentration of half-maximal effect
# Summary of the method: as §1
# [12] = qHTS of pediatric cancer cell lines to identify multiple opportunities for drug repurposing: Confirmatory screen for Saos-2 cells (AID 1347127); note: nearly all actives have a fitted effect of over 60% in size; note: potency is the fitted concentration of half-maximal effect
# Summary of the method: as §1
# [13] = qHTS of pediatric cancer cell lines to identify multiple opportunities for drug repurposing: Confirmatory screen for OHS-50 cells (AID 1347128); note: potency is the fitted concentration of half-maximal effect
# Summary of the method: as §1
# [14] = qHTS of pediatric cancer cell lines to identify multiple opportunities for drug repurposing: Confirmatory screen for SK-N-SH cells (AID 1347129);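 note: cells exposed to compound for 48 h before viability read; nearly all actives have a fitted effect of over 60% in size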; note: potency is the fitted concentration of half-maximal effect
# Summary of the method: as §1
# [15] = qHTS of pediatric cancer cell lines to identify multiple opportunities for drug repurposing: Confirmatory screen for RD cells (AID 1347124);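 note: cells exposed to compound for 48 h before viability readout; nearly all actives have a fitted effect of over 65% in size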; note: potency is the fitted concentration of half-maximal effect
# Summary of the method: as §1
# [16] = test system: Zika virus NS2B-NS3 protease (unlinked); assay: Optimization of GU AMC qHTS for Zika virus inhibitors: Unlinked NS2B-NS3 protease assay (AID 1347151); note: nearly all actives have a fitted effect of over 80% in size; note: potency is the fitted concentration of half-maximal effect
# Summary of the method: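 In this qHTS, compounds acted on 25 nM unlinked Zika NS2B–NS3 in pH 8.0 Tris/Tween buffer. Cleavage of an AMC peptide ran 15 min at room temperature, to about 20% conversion.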
# [17] = molecular target: N-terminal Xaa-Pro-Lys N-methyltransferase 1 (Homo sapiens) (UniProt Q9BV86); assay: qHTS Assay for Inhibitors of N-terminal methyltransferase 1 (NTMT1): LOPAC validation of the NTMT1 SAHH-coupled ThioGlo3 Assay (AID 1347143);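 note: SAH from peptide methylation measured as thiol fluorescence via SAHH coupling and ThioGlo3; nearly all actives have a fitted effect of over 70% in size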; note: potency is the fitted concentration of half-maximal effect
# Sequence of N-terminal Xaa-Pro-Lys N-methyltransferase 1 (Homo sapiens) (Q9BV86 whole entry, looked up): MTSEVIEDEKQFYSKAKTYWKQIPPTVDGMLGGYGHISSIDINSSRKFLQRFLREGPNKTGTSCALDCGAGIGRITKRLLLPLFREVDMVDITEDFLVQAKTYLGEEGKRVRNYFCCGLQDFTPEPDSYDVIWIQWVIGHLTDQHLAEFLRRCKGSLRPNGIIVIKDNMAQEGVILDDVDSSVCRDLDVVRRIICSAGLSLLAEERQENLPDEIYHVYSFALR
# Summary of the method: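 In this qHTS pilot against the LOPAC set, 125nM NTMT1 met compounds tested at multiple concentrations, and fluorescence was normalized to background.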
# Furin (Homo sapiens) = Furin (Homo sapiens) (UniProt P09958); assay: Furin counterscreen qHTS for Zika virus inhibitors (AID 1347149); note: potency is the fitted concentration of half-maximal effect; nearly all actives have a fitted effect of over 70% in size
# Sequence of Furin (Homo sapiens) (P09958 whole entry, looked up): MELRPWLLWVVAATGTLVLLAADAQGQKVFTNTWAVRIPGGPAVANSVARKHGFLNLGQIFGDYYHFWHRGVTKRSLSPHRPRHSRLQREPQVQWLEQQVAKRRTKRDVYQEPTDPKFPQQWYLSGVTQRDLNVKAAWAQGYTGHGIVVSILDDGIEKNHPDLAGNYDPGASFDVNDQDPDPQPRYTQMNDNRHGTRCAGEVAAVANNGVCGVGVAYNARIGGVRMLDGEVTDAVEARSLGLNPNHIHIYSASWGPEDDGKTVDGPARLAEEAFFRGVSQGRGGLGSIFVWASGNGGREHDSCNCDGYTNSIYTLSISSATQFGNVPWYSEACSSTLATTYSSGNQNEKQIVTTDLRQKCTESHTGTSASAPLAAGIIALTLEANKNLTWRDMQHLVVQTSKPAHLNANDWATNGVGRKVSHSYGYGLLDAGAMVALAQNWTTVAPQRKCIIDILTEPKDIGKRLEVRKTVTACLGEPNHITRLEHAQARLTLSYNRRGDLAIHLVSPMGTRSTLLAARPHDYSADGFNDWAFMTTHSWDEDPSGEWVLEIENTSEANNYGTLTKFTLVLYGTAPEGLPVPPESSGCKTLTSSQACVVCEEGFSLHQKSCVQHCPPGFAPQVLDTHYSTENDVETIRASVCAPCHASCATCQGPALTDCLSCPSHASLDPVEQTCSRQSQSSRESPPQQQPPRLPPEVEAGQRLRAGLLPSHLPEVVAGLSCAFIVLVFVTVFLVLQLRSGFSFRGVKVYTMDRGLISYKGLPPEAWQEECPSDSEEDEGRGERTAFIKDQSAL
# Summary of the method: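 Counterscreen measures cleavage of 2 microM BOC-RVRR-AMC, below its ~15 microM Km, by 5 nM full-length human furin at pH 7.0 after a 15-min compound preincubation. Inhibition derives from the 15-min fluorescence increase at 37C.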
# [18] = test system: Zika virus NS2B-NS3 protease (linked construct); assay: Confirmatory screen NINDS AMC qHTS for Zika virus inhibitors (AID 1347152); note: potency is the fitted concentration of half-maximal effect; nearly all actives have a fitted effect of over 70% in size
# Summary of the method: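 Concentration-response confirmation used the NINDS linked protease (NS2B hydrophilic domain joined to NS3 protease domain), 1 nM, with a 15-min compound preincubation. Substrate, Nle-KRR-AMC at 10 microM, was read by UV fluorescence before and after 15 min.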
# [19] = test system: Zika virus NS2B-NS3 protease (unlinked complex); assay: Confirmatory screen GU AMC qHTS for Zika virus inhibitors (AID 1347153); note: nearly all actives have a fitted effect of over 70% in size
# Summary of the method: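 Unlinked enzyme 25 nM, Tris pH 8.0/0.01% Tween 20; cpd 15 min RT, dark; + AMC substrate 10 µM (Km 18.3 µM); 340/450 nm read at t0 and 15 min; % inhibition → 4-param fit.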
Structure (SMILES),Potency [1],Potency [2],Potency [3],Potency [4],Potency [5],Potency [6],Potency [7],Potency [8],Potency [9],Potency [10],Potency [11],Potency [12],Potency [13],Potency [14],Potency [15],Potency [16],Potency [17],Potency (Furin (Homo sapiens)),Potency [18],Potency [19]
CCCCc1oc2ccccc2c1C(=O)c1cc(I)c(OCCN(CC)CC)c(I)c1,79.4 µM (active),35.5 µM (active),31.6 µM (active),56.2 µM (active),79.4 µM (active),50.1 µM (active),39.8 µM (active),70.8 µM (active),17.8 µM (active),50.1 µM (active),56.2 µM (active),44.7 µM (active),44.7 µM (active),56.2 µM (active),,,,,,
Clc1ccc(C(c2ccccc2Cl)C(Cl)Cl)cc1 (stereo not drawn),inactive,inactive,,inactive,inactive,,,inactive,,inactive,inactive,inactive,inactive,inactive,inactive,,,,,
O=C(c1ccc(OCCN2CCCCC2)cc1)c1c(-c2ccc(O)cc2)sc2cc(O)ccc12,,,32.9 µM (active),inactive,,,,inactive,20.8 µM (active),inactive,3.69 µM (active),,,,,inactive,,,,
NC(=O)NO,inactive,inactive,inactive,inactive,,inactive,inactive,inactive,inactive,inactive,,inactive,inactive,,inactive,inactive,inactive,,,
Clc1ccc2nsnc2c1NC1=NCCN1,,inactive,inactive,inactive,inactive,,inactive,inactive,inactive,inactive,7.37 µM (active),20.8 µM (active),,inactive,,inactive,,,,
Cc1cn([C@H]2C=C[C@@H](CO)O2)c(=O)[nH]c1=O,,,,,,,,,,,,,,,,,inactive,,,
CN1CCN(CCCN2c3ccccc3Sc3ccc(Cl)cc32)CC1,16.5 µM (active),16.5 µM (active),20.8 µM (active),inactive,,16.5 µM (active),,inactive,11.7 µM (active),,18.5 µM (active),,,20.9 µM (active),18.5 µM (active),inactive,44.7 µM (active),,,
COc1cc2nc(N3CCN(C(=O)c4ccco4)CC3)nc(N)c2cc1OC,,,,,,,,,,,,,,,,26.7 µM (active),28.2 µM (active),14.9 µM (active),10.5 µM (active),
O=C1c2c(O)ccc(O)c2C(=O)c2c(NCCNCCO)ccc(NCCNCCO)c21,1.85 µM (active),0.165 µM (active),7.37 µM (active),0.414 µM (active),2.08 µM (active),0.261 µM (active),0.414 µM (active),14.7 µM (active),0.465 µM (active),2.61 µM (active),4.14 µM (active),0.737 µM (active),2.33 µM (active),0.526 µM (active),2.61 µM (active),inactive,50.1 µM (active),,,
N[C@@H](Cc1c[nH]c2ccc(O)cc12)C(=O)O,,,,,,,,,,,,,,,,,50.1 µM (active),,,
CCC1(c2ccccc2)C(=O)NCNC1=O,inactive,inactive,inactive,inactive,inactive,inactive,inactive,inactive,inactive,inactive,inactive,inactive,inactive,inactive,inactive,inactive,inactive,,,
NC12CC3CC(CC(C3)C1)C2,inactive,inactive,inactive,,inactive,inactive,,inactive,inactive,inactive,inactive,inactive,inactive,inactive,inactive,inactive,inactive,,,
CN(Cc1cnc2nc(N)nc(N)c2n1)c1ccc(C(=O)N[C@@H](CCC(=O)O)C(=O)O)cc1,,inactive,0.117 µM (active),,,,inactive,inactive,,inactive,inactive,,0.0131 µM (active),inactive,0.0827 µM (active),21.2 µM (active),79.4 µM (active),19.1 µM (active),,inactive
